The results in this text go back to PubChem BioAssay AID463254 (National Center for Advancing Translational Sciences (NCATS), 2010).

The structures appear in SMILES notation. In all, about 330,000 compounds went through this assay and about 40 (0.01%) were called active. The sample as a whole holds a higher share of actives than the screen did. Unmarked numbers belong to inactive results. Calls follow the shape of the dose curve; as a rule, active = well fitted inhibition curve with a large enough effect; inconclusive = small, poorly fitted or top-dose-only effect, or effect the other way; inactive = flat fitted curve, though single readings scatter.
Potency is read from the fitted curve at half-maximal effect.

Chain of Ubiquitin carboxyl-terminal hydrolase 2 (Homo sapiens) (O75604 whole entry, looked up): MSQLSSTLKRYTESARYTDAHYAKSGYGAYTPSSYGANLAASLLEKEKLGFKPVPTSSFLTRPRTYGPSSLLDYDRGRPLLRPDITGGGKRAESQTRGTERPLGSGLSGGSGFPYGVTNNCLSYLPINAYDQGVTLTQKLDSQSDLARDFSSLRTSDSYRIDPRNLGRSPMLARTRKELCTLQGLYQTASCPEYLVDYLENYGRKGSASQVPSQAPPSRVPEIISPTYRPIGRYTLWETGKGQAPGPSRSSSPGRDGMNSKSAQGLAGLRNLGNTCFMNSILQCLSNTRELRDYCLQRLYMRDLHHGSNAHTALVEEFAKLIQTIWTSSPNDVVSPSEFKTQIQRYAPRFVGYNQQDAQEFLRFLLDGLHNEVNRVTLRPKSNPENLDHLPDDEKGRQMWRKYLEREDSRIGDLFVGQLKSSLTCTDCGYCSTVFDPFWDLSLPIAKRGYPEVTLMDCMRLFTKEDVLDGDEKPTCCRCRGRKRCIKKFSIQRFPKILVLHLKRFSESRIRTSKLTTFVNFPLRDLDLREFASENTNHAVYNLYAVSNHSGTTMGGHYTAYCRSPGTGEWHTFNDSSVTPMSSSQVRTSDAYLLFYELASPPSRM

The assay addresses Ubiquitin carboxyl-terminal hydrolase 2 (Homo sapiens) (UniProt O75604). As to the kind of experiment: qHTS Assay for Inhibitors of Ubiquitin-specific Protease USP2a Using CHOP2 as the Reporter. The conditions noted are these: USP2 core, Ub-CHOP2 coupled fluorogenic reporter, 485/531; series mostly up to 38.3 µM; activity change, negative = inhibition: at the top concentration. The source says:
NIH Molecular Libraries Screening Centers Network [MLSCN] NIH Chemical Genomics Center [NCGC] MLSCN Grant: XO1-MH079852-01 PI Name: Nicholson, Ben. Progenra Inc, Malvern, PA NCGC Assay Overview: Homeostasis of cellular proteins is maintained through a combination of synthesis and degradation. The pathway that accounts for the majority of protein degradation is the ubiquitin-proteasomal pathway. Ubiquitin (Ub) is highly conserved in all cells and the generation of a multi-Ub chain typically targets proteins for degradation by the proteasome. However, ubiquitination is highly reversible and dynamic. Deubiquitination, the reverse process, is catalyzed through the action of enzymes referred to as isopeptidases or deubiquitinating enzymes (DUBs). This group of enzymes is collectively responsible for maintaining adequate pools of free ubiquitin and regulating the ubiquitination status of cellular proteins. The class of DUBs referred to as the ubiquitin-specific proteases (USP) family functions endoproteolytically to cleave Ub chains from a wide range of protein substrates. USP2a deubiquitinates fatty acid synthase (FASN) which has recently been identified as an emerging oncology target. To identify inhibitors of USP2a a cell-free assay was employed. […] The reporter enzyme chosen is an enterokinase called CHOP2, which is activated when the Ub is cleaved by USP2. The free and now activated reporter can subsequently act on its reporter substrate. Thus, this coupled assay gives a fluorescent read-out at excitation/emission wavelengths of 485/531. The assay was developed by Progenra, Inc. and has been licensed for sale by LifeSensors, Inc. as Ub-CHOP2-Reporter-Kit (#PR1101).
NCGC Assay Protocol Summary: The assay buffer, prepared fresh at the day of the assay, contains 20mM Tris-HCl pH 8.0, 2mM CaCl2, 2mM beta-Mercaptoethanol, 0.05% CHAPS. 3ul of 20nM (10nM final) USP2 core, which is stored on ice, is dispensed into a medium-binding black solid Kalypsys 1,536 well plate using the Kalypsys dispenser. The assay plate is then pinned with 23nL compound with the Kalypsys pintool in columns 5-48. The controls are pinned as follows: column 1 two-fold dilutions of 2M NEM in duplicate; column 2 2M NEM (final concentration 38.2mM); column 3&4 DMSO. The assay plate is incubated at RT for 30min. Subsequently, 1.5uL of 100nM (25nM final) Ub-CHOP2 and 1.5uL of 100nM (25nM final) Reporter Substrate (both stored on ice and protected from light) were dispensed into the plate using the Kalypsys dispenser. Plates were read after 60min RT incubation on a ViewLux (Perkin Elmer) plate reader using the following wavelengths Ex 485nm /Em 531nm. Data were normalized to the to AC100 inhibition (NEM). Concentration-response curves were fitted to the normalized data and the concentration-response curves were then classified based on curve quality (r2), response magnitude and degree of measured activity. The time zero reading was used to flag fluorescence artifacts. Keywords: ubiquitination, deubiquitination, proteases, profluorescent, MLSMR, MLPCN, NIH Roadmap, qHTS, NCGC
For orientation: In qHTS, concentration-response curves come from the screen itself.
On to `Cc1ccc(-n2nc(C)c(C(=O)O)c2-n2cccc2)cc1`, for which the “activity change, negative = inhibition” value is 2.36%. The same measure, in the same setting: with `CCCOc1ccc(CN(CCO)CCO)cc1C(=O)OC` the figure was -0.629%; with `CC1O[C@H](OC2C(COC3OC(CO)C(O)[C@H](O)C3O)OC(OC3CC[C@]4(C)C(CC[C@@]5(C)[C@@H]4C=C[C@]46OC[C@@]7(CCC(C)(C)C[C@H]74)C(O)C[C@@]56C)C3(C)C)C(O)C2O)C(O)C(O)C1O` (stereo partly drawn), 10.1%; with `C=CCN(c1ccc(C(N)=O)cc1)S(C)(=O)=O`, 2.25%.

`Cc1ccc(-n2c(SCC(=O)N3CCC(C(=O)O)CC3)nc3ccccc3c2=O)cc1C`: the “activity change, negative = inhibition” value was -1.95%. Regarding `CCCCN(CCCC)CCCNC(=O)CN1C(=O)COc2ccc(S(=O)(=O)N3CCC(C)CC3)cc21`, the “activity change, negative = inhibition” value was 1.56%. The same measure, in the same setting: with `CCC(C)N1CC(=O)N2Cc3[nH]c4ccccc4c3C[C@H]2C1=O` (stereo partly drawn) the figure was 0.217%; with `CC(C)N1C(=O)N(c2ccccc2)C(C)(O)CC1(C)C` (stereo not drawn), -5.46%. `Cc1sc(NC(=O)C2C3CCC(O3)C2C(=O)O)c(C(=O)OC(C)C)c1-c1ccc(Cl)cc1` (stereo not drawn): the “activity change, negative = inhibition” value was -5.15%.

Consider `COc1ccc(C(=O)/C=C/c2ccc(-c3ccccc3)cc2)cc1CSCC(=O)O`, for which the “activity change, negative = inhibition” value is 0.227%. On to `CN(CCO)c1ccc(/C=N/Nc2nncc3ccccc23)cc1`, for which the “activity change, negative = inhibition” value was 4.48%.

Turning to `O=C1OC2(CCCCC2)CC2=C1C1O[C@](c3ccsc3)(Cc3ccccc31)O2`, the activity change, negative = inhibition is -1.62% [at 7.66 µM]. On the same count and under the same terms, with `CC(C)Cc1nn2c(=O)cc(O)nc2s1` the figure was 2.15%; with `O=C(c1cccs1)n1nc(NCc2ccccc2)nc1NCc1ccccc1`, -0.569%; with `COc1ccc(NC(=O)CN2C(=O)C(c3ccccc3)=NC23CCCCCC3)cc1OC`, 0.654%.

Consider `CC(C)C1N=C2c3ccccc3N=C(SCC(=O)c3ccc(O)c(O)c3)N2C1=O` (stereo not drawn), for which the “activity change, negative = inhibition” value is -4.68%. Still for that read-out and setting: with `O=C(O)c1cc2c(cc1NC(=O)c1c(F)cccc1Cl)OCCCO2` the figure was 1.52%; with `COc1ccc(/C=C/C(=O)c2ccc(NS(=O)(=O)c3ccc(C)cc3)cc2)cc1O`, -1.24%; with `O=C(COC(=O)c1cccc(Cl)c1)NC1CCCCCCC1`, 0.694%. On the same count and under the same terms, next, `COc1ccc(NC(=O)CN(C)C(=O)c2cccc(S(=O)(=O)N3CCN(c4ccccc4)CC3)c2)cc1`: -0.433%; `Cc1coc2c(O)cc3c(c12)OC1(N2CCCCC2)C(=O)NCCCC31` (stereo not drawn): 2.56%; `Cc1ccc(NC(=O)C2CCC(C(C)(C)C)CC2)cc1S(=O)(=O)N1CCOCC1` (stereo not drawn): -1.78%. Same read-out and setting: next, `C/C(=N\NC(=O)NC1CCCCC1)c1ccc(OC(F)F)cc1OC(F)F`: “inactive”; `CCOc1nc(OCC)nc(-n2cc(-c3ccccc3)nn2)n1`: -0.746%. Consider `O=S(=O)(NC1CCN(S(=O)(=O)c2ccc3c(c2)OCCO3)CC1)c1c(F)cccc1F`, for which the “activity change, negative = inhibition” value was 4.79%. On the same count and under the same terms, with `O=C1C=CC(=O)N1c1ccc(N2CCCCC2)cc1` the figure was 1.37%; with `CCCCN=C(N)/C(C(=O)OCC)=C(\O)c1ccc(OC)cc1`, -0.581%. Still for that read-out and setting: with `Cc1ccc(C2=NN(C(=O)CSc3nc(N)cc(N)n3)C(c3ccco3)C2)cc1` (stereo not drawn) the figure was -0.905%.

For the molecule `Cc1cc2c(c(=O)n1Cc1ccccc1)C1O[C@](CCCCN3C(=O)c4ccccc4C3=O)(Cc3ccccc31)O2`, the activity change, negative = inhibition is -1.2% [at 7.66 µM].

Regarding `CCCCOC(=O)c1ccc(NC(c2ccc(C)cc2)P(=O)(OC)OC)cc1` (stereo not drawn), the “activity change, negative = inhibition” value is -2.2%. For the molecule `COc1cccc(-c2nnc(NC(=O)c3ccc(S(=O)(=O)N(CC(C)C)CC(C)C)cc3)o2)c1`, the “activity change, negative = inhibition” value was 0.575%. As for `COc1ccc(OC)c(-n2cc3c(=O)n(C)c(=O)n(C)c3c2)c1`, the “activity change, negative = inhibition” value was 3.99%.

`CS(=O)(=O)c1ccc(-c2nnn(CC(=O)Nc3ccc4c(c3)OCCO4)n2)cc1`: the “activity change, negative = inhibition” value was -0.705%. With `COc1cc(N/C=C2\CC(=O)NC(C)=C2C#N)cc(OC)c1OC`, the “activity change, negative = inhibition” value is -0.207%. On to `O=C(CSc1ncnc2c1oc1ccccc12)NC1CCCC1`, for which the “activity change, negative = inhibition” value is 0.138%. The same measure, in the same setting: next, `CO[C@H]1[C@@H]2C=CO[C@@H](O[C@H]3O[C@@H](CO)[C@H](O)[C@@H](O)[C@@H]3O)[C@@H]2[C@@]2(CO)O[C@@H]12`: 2.02%; `Cc1cc(C(F)(F)F)c(C#N)c(SCC(=O)NC2CC2)n1`: 1.32%; `COc1ccc2nc(NC3=NCN(CC4CCCO4)CN3)nc(C)c2c1` (stereo not drawn): 2.18%.

For the molecule `Cc1ccc(S(=O)(=O)CC(=O)Nc2sc(C)c(C)c2C(N)=O)cc1`, the “activity change, negative = inhibition” value is -0.595%.

For `CC(C)OC(=O)C(C#N)c1nc2ccccc2nc1N1CCN(Cc2ccc3c(c2)OCO3)CC1` (stereo not drawn), the “activity change, negative = inhibition” value is 3.11%. Same read-out and setting: next, `Cc1ccc(NC2=C(Cl)C(=O)OC2OC(=O)c2ccccc2C)cc1` (stereo not drawn): 0.357%. For `COC(=O)c1ccc(COc2ccc(/C=C/C(=O)c3ccc(OC)c(CSCC(=O)O)c3)cc2OC)cc1`, the Potency is 10 µM (active). Turning to `O=C(CC1SC(=Nc2ccccc2)N(Cc2ccccn2)C1=O)Nc1cccc(Cl)c1` (stereo not drawn), the “activity change, negative = inhibition” value was -5.62%. Still for that read-out and setting: with `CCCCNC(=O)C(C)N(CCN(C)C)C(=O)CCCCCN1C(=O)NC(c2ccc(Cl)cc2)C(C(=O)OCc2ccccc2)=C1C` (stereo not drawn) the figure was -1.09%; with `CCOc1ccc(NS(=O)(=O)c2ccc(C(=O)NC3CCN(Cc4ccccc4)CC3)cc2)cc1`, 0.347%.

For the molecule `CSc1ccc(NC(=O)N2CC(C)OC(C)C2)cc1` (stereo not drawn), the “activity change, negative = inhibition” value was 1.48%.

For the molecule `Cc1c(C=O)c2ccccn2c1C(=O)c1ccncc1`, the “activity change, negative = inhibition” value was -1.58%.

Consider `O=C(CCl)Nc1ccc(Sc2ccc(NC(=O)CCl)cc2)cc1`, for which the “activity change, negative = inhibition” value was 0%.
